Reference: PubChem BioAssay (NCI)
This is part of a sample that, as a whole, favours compounds with a hit. Of some 83,000 tested, about 20% had one in any assay.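 How to read the values: 0–100, growth inhibition (40 = 60% inhibited); 0, no net growth; -100 to 0, cell death (-40 = 40% of starting cells died; -100 = all dead).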 Values without a mark were called inactive. Activity calls are given as the source filed them. The calls were made as follows: active = growth percent below 10; inactive = the rest.

Experiments:
Assay in all cases: NCI-60 one-dose screen, 48 h (100 = growth as untreated, 0 = no growth, -100 = all killed)
Conditions in all cases: 10 µM unless noted
SK-MEL-2 melanoma = system: SK-MEL-2 melanoma
EKVX NSCLC = system: EKVX NSCLC
SN12C renal = system: SN12C renal
UO-31 renal = system: UO-31 renal
TK-10 renal = system: TK-10 renal
ACHN renal = system: ACHN renal
CAKI-1 renal = system: CAKI-1 renal
A498 renal = system: A498 renal
CCRF-CEM leukemia = system: CCRF-CEM leukemia
MOLT-4 leukemia = system: MOLT-4 leukemia
SR leukemia = system: SR leukemia
RPMI-8226 leukemia = system: RPMI-8226 leukemia
OVCAR-8 ovarian = system: OVCAR-8 ovarian
OVCAR-5 ovarian = system: OVCAR-5 ovarian
OVCAR-4 ovarian = system: OVCAR-4 ovarian
SK-OV-3 ovarian = system: SK-OV-3 ovarian
IGROV1 ovarian = system: IGROV1 ovarian
NCI/ADR-RES ovarian = system: NCI/ADR-RES ovarian
OVCAR-3 ovarian = system: OVCAR-3 ovarian
HS 578T breast = system: HS 578T breast

SMILES	growth (SK-MEL-2 melanoma)	growth (EKVX NSCLC)	growth (SN12C renal)	growth (UO-31 renal)	growth (TK-10 renal)	growth (ACHN renal)	growth (CAKI-1 renal)	growth (A498 renal)	growth (CCRF-CEM leukemia)	growth (MOLT-4 leukemia)	growth (SR leukemia)	growth (RPMI-8226 leukemia)	growth (OVCAR-8 ovarian)	growth (OVCAR-5 ovarian)	growth (OVCAR-4 ovarian)	growth (SK-OV-3 ovarian)	growth (IGROV1 ovarian)	growth (NCI/ADR-RES ovarian)	growth (OVCAR-3 ovarian)	growth (HS 578T breast)
COc1ccc2c(c1)[nH]c(=O)c1c3cc(OC)ccc3cn21	71.7%	48.7%	32.7%	28.6%	48.7%	19.1%	41.3%	51.7%	-58.8% (active)	26.2%	20.4%	-63.2% (active)	4.9% (active)	25.9%	46.1%	42.4%	16.8%	21.5%		
Cn1cc(-c2cnc3ccc(NC(=O)Nc4ccc(F)c(Br)c4)cc3n2)cn1	-3.42% (active)	29.7%	46.1%	16.9%	52%	20.2%	12.8%	16.5%	4.33% (active)	-21.2% (active)	34%	-34.1% (active)	7.83% (active)	51.2%	10.7%	44.7%	32.8%	12.4%	28.2%	37.4%
c1ccc(-c2cn(-c3ccccc3)c(-c3ccccc3)n2)cc1	81.7%	89.1%	97.7%	41.4%	81.8%	91.1%	98.4%	94.5%	-25.8% (active)	-13.3% (active)	-29.7% (active)	-58.9% (active)	21.1%	83.4%	88.7%	97.1%		92.4%	13.4%	87.1%
Cc1nc2ncccc2nc1Nc1ccc(S(=O)(=O)Nc2cncs2)cc1	103%	88.2%	82.7%	58.8%	101%	99.7%	84.1%	118%	100%	99.4%	102%	88.4%	103%	96.4%	98.6%	86.2%	51%	98%		92.8%
C=C(C)[C@@H]1C[C@H](O)Cc2cc(F)ccc2N1	76.8%	87.3%	93.8%	75.5%	92.3%	94.4%	91.4%	111%	-62.7% (active)	-28.3% (active)	83.2%	74.8%	96.5%	85.5%	108%	102%	108%	93.6%	111%	96.8%
NNc1cccc(/C=C/c2ccccc2)cc1=O	83.1%	47.9%	71.6%	24.9%	70.7%	37.5%	12.7%	83.9%	14.1%	37.6%	31.8%	29.8%	57.8%	82.3%	45.9%	76.4%		59.6%	54.6%	78.5%
O=[N+]([O-])c1cccc(-c2nc3sccn3c2-c2ccnc(NCCCNS(=O)(=O)c3ccc(C(F)(F)F)cc3)n2)c1	25.3%	38.1%	35.4%	12.5%	73.6%	22.6%	21.1%	25%	14.5%	7.2% (active)	37.5%	-4.61% (active)	22.3%	90.6%	15.2%	71.9%	25.6%	8.78% (active)	28.7%	63.3%
COc1ccc(-c2nc(SCCC(C)C)nc(Nc3ccc(F)c(Cl)c3)c2C#N)cc1	120%	55.7%	56.7%	56.6%	62.6%	47.8%	75.5%	76.8%	71%	86.1%	57.3%	95.5%	65.8%	102%	-43.1% (active)	96%	60.3%	81.4%	57.3%	65%
Cc1cc(N/N=C/c2nc(-c3ccc(Br)cc3)oc2C)c2cc(Cl)ccc2n1	110%	95.7%	48.4%	86.6%	114%	86.9%	96.2%	85.5%	-16.6% (active)	3.49% (active)	5.46% (active)	-9.52% (active)	41.4%	102%	-74.2% (active)	104%	92.6%	69.2%	45.2%	106%
C=C[C@@H]1C[C@@H]2Cc3cc(Cl)ccc3N1O2	107%	90.2%	94.9%	101%	101%	104%	88.7%	85.6%	-61.3% (active)		92.4%	84.9%	99.4%	97.8%	102%	101%	112%	101%	109%	97.1%
CCCCNC(=O)Oc1ccc(/C(=C(\C)c2ccccc2)c2ccc(OCCN(CC)CC)cc2)cc1	92.1%	80.8%	83.3%	44.1%	88.1%	88%	82.5%	65.3%	60.1%		14.5%	49.8%	77%	77.7%	79.7%	74.5%	77.2%	84.4%	75.1%	39.8%
N/C(=N\S(=O)(=O)c1ccccc1)Nc1nc2ccccc2s1	93.1%	86.9%	86.1%	74.2%	108%	94.7%	89.3%	118%	109%	99.4%		88.6%	87.6%	96.9%	100%	85.4%		91.8%	107%	98.2%
O=C1Nc2ccc(Cl)cc2C12Nc1cc(Cl)ccc1S2 (stereo not drawn)	105%	73.3%	90.1%	57.4%	111%	104%	112%	118%	97.3%	38.3%		44.3%	99.2%	113%		108%		82.5%	72%	144%
